# Experimental data published in PubChem BioAssay (EPA / NIEHS).
# Calls of active or inactive are those of the source. Rule for the calls: active = hit-call score of the fitted dose curve at least 0.9, where 1 is the maximum; inactive = score below 0.9.
# Columns and labels:
# Conditions in all cases: mRNA level, 48 h; actives raise or lower the signal
# [1] = read-out: ABC Transporter (ABCC2), ABCC2 (gene 1244); test: LTEA_HepaRG_ABCC2: Life Technologies and Expression Analysis (LTEA) Assay for ABC Transporter (ABCC2) using HepaRG (AID 2283464)
# How it was run: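 HepaRG cells were plated 48 h, switched to serum-free induction medium, then exposed in duplicate for 48 h to 8 concentrations (top 100 uM, half-log steps, 0.5% DMSO). ABCC2 mRNA was measured by qRT-PCR normalized to ACTB/GAPDH/POLR2A; bidirectional fitting versus DMSO.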
# [2] = read-out: Broad substrate specificity ATP-binding cassette transporter ABCG2 (Homo sapiens) (UniProt Q9UNQ0); test: LTEA_HepaRG_ABCG2: Life Technologies and Expression Analysis (LTEA) Assay for ABC Transporter (ABCG2) using HepaRG (AID 2283465)
# How it was run: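 Gene expression of ABCG2 in HepaRG liver cells is quantified by qRT-PCR following 48 h exposure across an eight-point series topping at 100 uM. Values come from bidirectional fitting relative to DMSO vehicle.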
# [3] = read-out: ATP-citrate lyase (ACLY), ACLY (gene 47); test: LTEA_HepaRG_ACLY: Life Technologies and Expression Analysis (LTEA) Assay for ATP-citrate lyase (ACLY) using HepaRG (AID 2283466)
# How it was run: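 ACLY expression changes in human HepaRG liver cells are quantified by qRT-PCR after 48 h exposure to test chemicals (maximum 100 uM, half-log steps). Values are fitted in both directions relative to 0.5% DMSO vehicle.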
# [4] = read-out: Peroxisomal acyl-coenzyme A oxidase 1 (ACOX1) gene, ACOX1 (gene 51); test: LTEA_HepaRG_ACOX1: Life Technologies and Expression Analysis (LTEA) Assay for Peroxisomal acyl-coenzyme A oxidase 1 (ACOX1) gene using HepaRG (AID 2283467)
# How it was run: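 Human HepaRG hepatic cultures, 48 h treatment with test chemicals up to 100 uM. ACOX1 expression read by qRT-PCR relative to 0.5% DMSO vehicle.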
# [5] = read-out: Alkaline Phosphatase, Placental (ALPP) gene, ALPP (gene 250); test: LTEA_HepaRG_ALPP: Life Technologies and Expression Analysis (LTEA) Assay for Alkaline Phosphatase, Placental (ALPP) gene using HepaRG (AID 2283468)
# How it was run: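 Differentiated human HepaRG cells were plated and cultured 48 h, then exposed in duplicate for 48 h in serum-free induction medium to eight half-log concentrations from 100 uM in 0.5% DMSO. ALPP mRNA was measured by TaqMan qRT-PCR, normalized to ACTB, GAPDH, POLR2A.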
# [6] = read-out: Bcl-2 (BAD) gene, BAD (gene 572); test: LTEA_HepaRG_BAD: Life Technologies and Expression Analysis (LTEA) Assay for Bcl-2 (BAD) gene using HepaRG (AID 2283469)
# How it was run: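 Activity values reflect up- or down-regulation of BAD mRNA in human HepaRG hepatic cells treated 48 h in serum-free medium, with eight-point half-log dosing capped at 100 uM and 0.5% DMSO vehicle.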
# [7] = read-out: Bcl-2 (BAX) gene, BAX (gene 581); test: LTEA_HepaRG_BAX: Life Technologies and Expression Analysis (LTEA) Assay for Bcl-2 (BAX) gene using HepaRG (AID 2283470)
# How it was run: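 Gene expression measured by Fluidigm qRT-PCR with three housekeeping genes for normalisation. HepaRG cells, plated 48 h beforehand, treated 48 h at up to 100 uM (8-point, half-log) in 0.5% DMSO. Bidirectional fitting versus DMSO.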
# [8] = read-out: adenosine kinase (ADK) gene, ADK (gene 132); test: LTEA_HepaRG_ADK: Life Technologies and Expression Analysis (LTEA) Assay for adenosine kinase (ADK) gene using HepaRG (AID 2283471)
# How it was run: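 HepaRG (human liver), 48 h chemical exposure, 8-pt half-log series, top 100 uM, 0.5% DMSO vehicle. Readout: ADK mRNA by qRT-PCR vs housekeeping genes; bidirectional curve fit relative to DMSO baseline.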
# [9] = read-out: Alpha-fetoprotein (AFP) gene, AFP (gene 174); test: LTEA_HepaRG_AFP: Life Technologies and Expression Analysis (LTEA) Assay for Alpha-fetoprotein (AFP) gene using HepaRG (AID 2283472)
# How it was run: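 AFP transcript measured by TaqMan qRT-PCR with three housekeeping genes for normalization, after 48 h chemical treatment of HepaRG cells (top 100 uM, half-log steps, 0.5% DMSO). Gain or loss fitted against vehicle.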
# BCL2L11 (gene 10018) = test: LTEA_HepaRG_BCL2L11: Life Technologies and Expression Analysis (LTEA) Assay for Bcl-2 (BCL2L11) gene using HepaRG (AID 2283473)
# How it was run: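 Differentiated human HepaRG cells in serum-free induction medium were exposed in duplicate for 48 h to eight concentrations (top 100 uM, half-log steps, 0.5% DMSO). BCL2L11 mRNA was quantified by TaqMan qRT-PCR, normalized to ACTB/GAPDH/POLR2A, bidirectional fit versus DMSO.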
# [10] = read-out: Apolipoprotein A-V (APOA5) gene, APOA5 (gene 116519); test: LTEA_HepaRG_APOA5: Life Technologies and Expression Analysis (LTEA) Assay for Apolipoprotein A-V (APOA5) gene using HepaRG (AID 2283474)
# How it was run: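 Differentiated human HepaRG cells were exposed in duplicate for 48 h to eight half-log concentrations from 100 uM in 0.5% DMSO. APOA5 mRNA was quantified by TaqMan qRT-PCR, normalized to ACTB, GAPDH and POLR2A, and fitted bidirectionally against DMSO.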
# [11] = read-out: Bcl-2 (BID) gene, BID (gene 637); test: LTEA_HepaRG_BID: Life Technologies and Expression Analysis (LTEA) Assay for Bcl-2 (BID) gene using HepaRG (AID 2283476)
# How it was run: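 Duplicate 48 h treatments of HepaRG cells in serum-free induction medium spanned 100 uM downward in half-log steps, 0.5% DMSO. Transcript change quantified by qRT-PCR against three housekeeping genes, fitted up or down versus DMSO.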
# Caspase-3 (Homo sapiens) = Caspase-3 (Homo sapiens) (UniProt P42574); test: LTEA_HepaRG_CASP3: Life Technologies and Expression Analysis (LTEA) Assay for cysteine-aspartic acid protease (CASP3) using HepaRG (AID 2283477)
# How it was run: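 Differentiated human HepaRG cells in serum-free induction medium were exposed 48 h to 8-point half-log concentrations from 100 uM (0.5% DMSO vehicle). CASP3 mRNA was measured by qRT-PCR, normalised to ACTB, GAPDH and POLR2A, with bidirectional fitting against DMSO.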
# [12] = read-out: Cytochrome P450 (CYP24A1), CYP24A1 (gene 1591); test: LTEA_HepaRG_CYP24A1: Life Technologies and Expression Analysis (LTEA) Assay for Cytochrome P450 (CYP24A1) using HepaRG (AID 2283478)
# How it was run: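 Differentiated HepaRG cells, pre-cultured 48 h, were exposed in duplicate for 48 h in serum-free induction medium to 8 half-log concentrations (top 100 uM, 0.5% DMSO). CYP24A1 mRNA was quantified by TaqMan qRT-PCR, normalized to ACTB/GAPDH/POLR2A, fitted bidirectionally versus DMSO.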
# [13] = read-out: Cytochrome P450 (CYP1A2), CYP1A2 (gene 1544); test: LTEA_HepaRG_CYP1A2: Life Technologies and Expression Analysis (LTEA) Assay for Cytochrome P450 (CYP1A2) using HepaRG (AID 2283479)
# How it was run: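 Differentiated human HepaRG cells in serum-free induction medium were exposed in duplicate for 48 h to 8-point half-log concentrations up to 100 uM in 0.5% DMSO. CYP1A2 mRNA measured by qRT-PCR, normalized to ACTB, GAPDH, POLR2A; bidirectional fit vs DMSO.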
# [14] = read-out: cysteine-aspartic acid protease (CASP8), CASP8 (gene 841); test: LTEA_HepaRG_CASP8: Life Technologies and Expression Analysis (LTEA) Assay for cysteine-aspartic acid protease (CASP8) using HepaRG (AID 2283480)
# How it was run: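 Concentration-response in duplicate up to 100 uM (half-log steps, 0.5% DMSO) on differentiated HepaRG cultures for 48 h. Expression change of CASP8 mRNA is determined by TaqMan qRT-PCR with housekeeping-gene normalization.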
# [15] = read-out: Cytochrome P450 (CYP2B6), CYP2B6 (gene 1555); test: LTEA_HepaRG_CYP2B6: Life Technologies and Expression Analysis (LTEA) Assay for Cytochrome P450 (CYP2B6) using HepaRG (AID 2283481)
# How it was run: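 Differentiated HepaRG cells, serum-free induction medium, exposed 48 h in duplicate to 8-point half-log concentrations from 100 uM in 0.5% DMSO. CYP2B6 mRNA by qRT-PCR, normalized to ACTB, GAPDH, POLR2A; bidirectional fit versus DMSO.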
# CYP2C8 (gene 1558) = test: LTEA_HepaRG_CYP2C8: Life Technologies and Expression Analysis (LTEA) Assay for CYP2C8 using HepaRG (AID 2283483)
# How it was run: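 This is a transcriptional endpoint in HepaRG cultures: 48 h exposure, highest concentration 100 uM. CYP2C8 mRNA is quantified by TaqMan qRT-PCR.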
# [16] = read-out: Cytochrome P450 2C19 (Homo sapiens) (UniProt P33261); test: LTEA_HepaRG_CYP2C19: Life Technologies and Expression Analysis (LTEA) Assay for CYP2C19 using HepaRG (AID 2283482)
# How it was run: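 Differentiated human HepaRG cells were exposed for 48 h in serum-free induction medium to 8 concentrations (top 100 uM, half-log steps, 0.5% DMSO). CYP2C19 mRNA was measured by qRT-PCR, normalized to ACTB/GAPDH/POLR2A, and fitted bidirectionally against DMSO.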
# Chain of Caspase-3 (Homo sapiens) (P42574 whole entry, looked up): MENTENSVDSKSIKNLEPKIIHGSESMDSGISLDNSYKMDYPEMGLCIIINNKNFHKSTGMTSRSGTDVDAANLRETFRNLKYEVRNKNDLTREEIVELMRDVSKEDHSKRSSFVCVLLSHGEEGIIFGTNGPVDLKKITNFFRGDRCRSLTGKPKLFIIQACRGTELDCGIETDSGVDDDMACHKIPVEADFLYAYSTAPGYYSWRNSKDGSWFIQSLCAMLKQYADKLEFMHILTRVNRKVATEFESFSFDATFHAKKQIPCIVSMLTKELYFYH
# Chain of Broad substrate specificity ATP-binding cassette transporter ABCG2 (Homo sapiens) (Q9UNQ0 whole entry, looked up): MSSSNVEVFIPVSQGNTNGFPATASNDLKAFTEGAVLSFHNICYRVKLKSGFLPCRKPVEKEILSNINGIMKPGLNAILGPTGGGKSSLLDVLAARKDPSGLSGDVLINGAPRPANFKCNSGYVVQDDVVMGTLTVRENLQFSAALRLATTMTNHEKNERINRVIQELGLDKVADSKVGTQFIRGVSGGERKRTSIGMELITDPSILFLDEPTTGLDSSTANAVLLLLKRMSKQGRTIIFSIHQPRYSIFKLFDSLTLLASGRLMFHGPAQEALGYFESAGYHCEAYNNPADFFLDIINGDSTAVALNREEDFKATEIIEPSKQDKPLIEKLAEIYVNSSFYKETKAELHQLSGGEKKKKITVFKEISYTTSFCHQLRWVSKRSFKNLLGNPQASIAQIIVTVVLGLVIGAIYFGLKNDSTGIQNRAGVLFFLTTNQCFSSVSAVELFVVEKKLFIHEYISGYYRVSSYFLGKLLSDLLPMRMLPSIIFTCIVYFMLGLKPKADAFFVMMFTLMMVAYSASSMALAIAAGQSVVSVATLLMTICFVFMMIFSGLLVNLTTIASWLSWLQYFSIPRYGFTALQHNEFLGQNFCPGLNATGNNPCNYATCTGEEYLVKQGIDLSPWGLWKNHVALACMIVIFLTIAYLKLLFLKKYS
# Chain of Cytochrome P450 2C19 (Homo sapiens) (P33261 whole entry, looked up): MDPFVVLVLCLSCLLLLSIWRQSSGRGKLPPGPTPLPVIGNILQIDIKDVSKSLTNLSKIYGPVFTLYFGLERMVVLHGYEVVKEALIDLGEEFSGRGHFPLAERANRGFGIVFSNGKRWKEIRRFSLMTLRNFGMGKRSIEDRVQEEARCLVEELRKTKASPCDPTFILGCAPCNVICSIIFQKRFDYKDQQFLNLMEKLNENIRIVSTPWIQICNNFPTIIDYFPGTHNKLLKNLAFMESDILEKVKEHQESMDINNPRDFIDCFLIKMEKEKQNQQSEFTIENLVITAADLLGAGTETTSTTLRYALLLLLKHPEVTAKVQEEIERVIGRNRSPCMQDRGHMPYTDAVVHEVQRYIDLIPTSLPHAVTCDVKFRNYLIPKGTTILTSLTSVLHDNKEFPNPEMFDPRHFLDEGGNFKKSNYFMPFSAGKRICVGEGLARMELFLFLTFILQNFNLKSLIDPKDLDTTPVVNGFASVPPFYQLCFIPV
smiles,measurement,setting,value
CCCCCCOC(=O)CC(CC(=O)OCCCCCC)(OC(=O)CCC)C(=O)OCCCCCC,outcome,[1],inactive
same,outcome,[2],inactive
same,outcome,[3],inactive
same,outcome,[4],inactive
same,outcome,[5],inactive
same,outcome,[6],inactive
same,outcome,[7],inactive
same,outcome,[8],inactive
same,outcome,[9],inactive
same,outcome,BCL2L11 (gene 10018),inactive
same,outcome,[10],inactive
same,outcome,[11],inactive
same,outcome,Caspase-3 (Homo sapiens),inactive
same,outcome,[12],inactive
same,outcome,[13],inactive
same,outcome,[14],inactive
same,AC50,[15],12300 nM (active)
same,outcome,CYP2C8 (gene 1558),inactive
COc1cc2c(c(OC)c1OC)-c1ccc(OC)c(=O)cc1[C@@H](NC(C)=O)CC2,AC50,[1],133 nM (active)
same,outcome,[2],inactive
same,outcome,[3],inactive
same,AC50,[4],98.9 nM (active)
same,AC50,[5],221 nM (active)
same,outcome,[6],inactive
same,AC50,[7],55.9 nM (active)
same,AC50,[8],64.4 nM (active)
same,AC50,[9],148 nM (active)
same,AC50,BCL2L11 (gene 10018),237 nM (active)
same,AC50,[10],138 nM (active)
same,outcome,[11],inactive
same,outcome,Caspase-3 (Homo sapiens),inactive
same,outcome,[12],inactive
same,outcome,[14],inactive
same,AC50,[15],98.6 nM (active)
same,AC50,CYP2C8 (gene 1558),95.1 nM (active)
CC[C@H](C)C(=O)O[C@H]1C[C@H](O)C=C2C=C[C@H](C)[C@H](CC[C@@H](O)C[C@@H](O)CC(=O)O)[C@H]21,outcome,[1],inactive
same,outcome,[2],inactive
same,AC50,[3],9050 nM (active)
same,outcome,[4],inactive
same,outcome,[5],inactive
same,outcome,[6],inactive
same,outcome,[7],inactive
same,outcome,[8],inactive
same,outcome,[9],inactive
same,outcome,BCL2L11 (gene 10018),inactive
same,outcome,[10],inactive
same,outcome,[11],inactive
same,outcome,Caspase-3 (Homo sapiens),inactive
same,outcome,[12],inactive
same,AC50,[13],3090 nM (active)
same,outcome,[14],inactive
same,outcome,[15],inactive
same,outcome,[16],inactive
same,outcome,CYP2C8 (gene 1558),inactive
